Consider 34 compounds from PubChem BioAssay AID1259325 (C. David Weaver Laboratory, Vanderbilt University, 2017).

Out of some 63,000 compounds screened, about 30 (0.05%) were called active. No rule for the calls is given here. The list is a sample of the results.

The test deals with G protein-activated inward rectifier potassium channel 2 (Homo sapiens) (UniProt P48051). Put plainly: opens human GIRK2 potassium channels (AID 1259325). The conditions noted are these: HEK293-GIRK2 thallium flux, Thallos fluorescence, MPD.
G protein-activated inward rectifier potassium channel 2 (Homo sapiens), sequence (P48051 whole entry, looked up): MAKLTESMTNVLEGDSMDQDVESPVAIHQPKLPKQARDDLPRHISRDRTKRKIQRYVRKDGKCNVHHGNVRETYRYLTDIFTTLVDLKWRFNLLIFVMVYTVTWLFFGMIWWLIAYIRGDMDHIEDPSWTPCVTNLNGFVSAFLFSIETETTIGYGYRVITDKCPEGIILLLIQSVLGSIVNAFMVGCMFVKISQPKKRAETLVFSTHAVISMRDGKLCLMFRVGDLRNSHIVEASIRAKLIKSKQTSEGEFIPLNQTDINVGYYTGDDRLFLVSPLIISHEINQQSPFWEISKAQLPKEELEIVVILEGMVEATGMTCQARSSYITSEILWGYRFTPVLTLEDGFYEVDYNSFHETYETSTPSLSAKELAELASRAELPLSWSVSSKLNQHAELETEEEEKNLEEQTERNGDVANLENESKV
In the case of `O=S(=O)(c1ccccc1F)N(CCc1cccs1)Cc1ccoc1`, the outcome was inactive.

Turning to `COc1ccc(Nc2c(C(=O)N3CCCCC3)cnc3nc(C)ccc23)cc1OC`, the result was inactive.

Turning to `O=S(=O)(NCCC(O)c1ccoc1)c1ccc(F)c(Cl)c1` (centres undefined), the result was inactive.

On to `COC(=O)c1ccc2c(=O)n(CCC(=O)NCCN3CCCc4ccccc43)c(=S)[nH]c2c1`, for which the compound was called inactive.

As for `Cc1nc2sc(C)c(C)n2c(=O)c1NC(=O)c1ccccc1C(F)(F)F`, the compound was classed as inactive.

As to `COC(=O)Nc1nc2c(s1)CN(C(=O)c1cccc(C#N)c1)CC2`, the compound was called inactive.

As for `COc1cc(NC(=O)c2cnccn2)ccc1N1CCCC1=O`, the compound was called inactive.

For the compound `Cc1nn(-c2ccccc2)c(C)c1N1CCN(S(=O)(=O)c2cccs2)CC1`, the call was inactive.

Take `Cn1cccc1C(=O)N1CCN(Cc2nncn2-c2ccccc2F)CC1`: the compound was classed as inactive.

Turning to `Cc1cn2c3c(=O)n(C/C=C/c4ccccc4)c(=O)n(C)c3nc2n1-c1ccccc1O`, the compound was called inactive.

`CCCCN(C)C(=O)c1cc2c(=O)n3ccccc3nc2n1CCCOC`: the compound was classed as inactive.

Consider `COc1ccc(OC)c(S(=O)(=O)NCC(c2ccc(F)cc2)N2CCOCC2)c1` (centres undefined), for which the compound was called inactive.

With `CCOC(=O)c1cnn2ccc(NC(=O)c3cnn(-c4ccccc4)c3C)cc12`, the call was inactive.

For `COc1ccc(C(O)CN2CCN(c3cccc(C)c3C)CC2)cc1` (centres undefined), the compound was classed as inactive.

In the case of `Cc1cc(NC(=O)C2CCN(C(=O)C3(c4ccccc4)CCOCC3)CC2)no1`, the compound was classed as inactive.

`COc1cccc(C(=O)Oc2ccc(/C=C/c3ccccn3)cc2)c1`: the result was inactive.

As for `Nc1cc2cc(Br)ccc2cn1`, the compound was called inactive.

Consider `COc1ncccc1C(=O)NCCn1nc(C2CC2)n(-c2ccccc2)c1=O`, for which the outcome was inactive.

In the case of `CCc1cc2c(=O)n(Cc3ccco3)c(SCc3cc(=O)[nH][nH]3)nc2s1`, the outcome was inactive.

For the compound `Cc1cc(N2CCN(CCO)CC2)n2nc(C(F)(F)F)c(-c3ccc(Cl)cc3)c2n1`, the compound was called inactive.

As for `CCOc1ccc(N(C)S(=O)(=O)c2ccsc2C(=O)NCCC2=CCCCC2)cc1`, the result was inactive.

As to `CCC(=O)Nc1cc(-c2ccco2)nn1-c1nc2c(c(=O)[nH]1)CCC2`, the compound was called inactive.

For `O=C(CCC(=O)N1CC(c2nc(-c3cccs3)no2)C1)c1ccccc1`, the compound was called inactive.

For the compound `Cc1ccc(Cl)c(-n2nnc(C(=O)Nc3ccccc3Cl)c2C)c1`, the call was inactive.

In the case of `O=C(NCC(=O)N1CCN(c2cc(-n3cccc3)ncn2)CC1)c1ccccc1`, the call was inactive.

Take `O=C(Nc1ccc2c(c1)OCO2)Nc1ccccc1NC(=O)c1ccccc1F`: the compound was classed as inactive.

Regarding `O=S(=O)(NC1CCN(c2ccc(-c3ccccc3Cl)nn2)CC1)c1cccs1`, the result was inactive.

As to `O=C(CN1CCN(c2ccccc2F)C1=O)Nc1ccc(OC(F)(F)F)cc1`, the compound was called inactive.

`CCOC(=O)N1CCc2c(sc(NC(=O)c3ccc(C)c(C)c3)c2-c2nc3ccccc3s2)C1`: the result was inactive.

In the case of `Cc1nnc(NC(=O)C2CCN(c3ccc(-c4ccco4)nn3)CC2)s1`, the call was inactive.

Turning to `Cc1cc(-c2ccccc2)nc2cc(-c3nc(-c4cccs4)no3)nn12`, the result was inactive.

On to `CCCCCNC(=O)c1sc(-c2nnn(-c3ccc(F)cc3)c2C)nc1C`, for which the compound was classed as inactive.

In the case of `Cc1ccc2[nH]c3c(=O)n(CC(=O)N4CCN(c5cccc(C(F)(F)F)c5)CC4)cnc3c2c1`, the call was inactive.

Turning to `COc1ccc(NCCN2N=C(C)C(C)n3c2nc2c3c(=O)n(C)c(=O)n2C)cc1` (centres undefined), the compound was called inactive.
